Shown are actives, neighbours in structure and some others; about 11% of the full set was active somewhere.
PNC assembly inh – inhibitors of perinucleolar compartment assembly; PC3M PTB-GFP, PNC prevalence imaging, 16 h; hits give low values; AID 2417; 3.1% of 140,000 active; activity change (PNC), negative = inhibition, % at 10 µM;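 active means readout at or below -70, meaning at least 70% loss of cells showing the perinucleolar compartment, a nuclear body marking cancer cells; inconclusive means readout between -30 and a set limit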;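 further: plate controls were DMSO wells for no effect and camptothecin positive control wells for full effect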
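Read-out is percentage of cells bearing a perinucleolar compartment, from automated 20x imaging of fixed, Hoechst-stained PC3M PTB-GFP cells. Cells were seeded 4 h, then exposed 16 h to compound (23 nl of library stock) in duplicate plates.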
ALDH1A1 block – ALDH1A1 (human) enzyme inhibition. Potency, µM (series often up to 75.3 µM), for the others: at the highest dose activity, negative = inhibition, actives largely listed as inhibitors. Purified ALDH1A1, NADH fluorescence, propionaldehyde substrate. AID 1030. 7.3% of 220,000 active;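 further: potency means the concentration at half of the fitted maximal effect; plate controls were no enzyme wells and a reference inhibitor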
Target sequence (P00352 whole entry, looked up): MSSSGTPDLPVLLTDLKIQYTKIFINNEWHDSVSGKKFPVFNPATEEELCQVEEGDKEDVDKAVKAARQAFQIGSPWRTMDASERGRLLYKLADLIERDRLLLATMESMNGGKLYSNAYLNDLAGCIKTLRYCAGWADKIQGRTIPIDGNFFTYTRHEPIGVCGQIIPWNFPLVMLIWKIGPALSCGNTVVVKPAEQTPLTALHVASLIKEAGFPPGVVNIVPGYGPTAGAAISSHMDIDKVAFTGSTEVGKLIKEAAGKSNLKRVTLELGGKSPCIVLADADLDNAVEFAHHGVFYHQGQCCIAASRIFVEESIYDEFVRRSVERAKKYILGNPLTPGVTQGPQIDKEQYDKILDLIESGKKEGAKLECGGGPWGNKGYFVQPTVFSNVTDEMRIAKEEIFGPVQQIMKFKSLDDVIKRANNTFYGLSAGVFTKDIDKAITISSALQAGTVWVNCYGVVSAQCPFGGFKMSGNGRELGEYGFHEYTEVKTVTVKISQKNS
IMPase Li inh – cell-permeable IMPase inhibitors with lithium potentiation. Potency, µM (series often up to 59.4 µM), without a hit: at the top dose activity, negative = IMPase inhibition, most hits filed as inhibitors. CHO-M1 cells, IP1 TR-FRET (IP-One), carbachol + lithium. 0.35% of 210,000 active. AID 1457; active means well fitted curve in the direction sought with a large enough effect; inconclusive means small, poorly fitted or top-dose-only effect, or another doubt; inactive means no such curve, though single readings can be large; an effect the other way counts as inactive or inconclusive;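 further: IP1 builds up when IMPase is blocked and the TR-FRET signal falls; potency means the concentration at half of the fitted maximal effect; plate controls were basal vehicle for no effect and high inhibitor control for full effect; nearly all actives have a fitted effect of over 50% in size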
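IP1 accumulation measured by competitive TR-FRET in lysed CHO-M1 cells after 30 min compound exposure at 37C, with a small lithium addition to potentiate weak responses. Hill-equation AC50 from ratio and donor-channel data.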
HPGD inh – inhibitors of human 15-hydroxyprostaglandin dehydrogenase (HPGD); P15428; purified HPGD, NADH fluorescence kinetic, PGE2 substrate; Potency, µM, for the others: at the highest dose activity change, negative = inhibition, usual class: inhibitors; 4.3% of 150,000 active; AID 894; further: potency means the concentration at half of the fitted maximal effect
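20 nM HPGD preincubated 15 min at room temperature with compound in 50 mM Tris-HCl pH 8, 0.01% Tween 20. Started with 1 mM NAD+ and 30 uM prostaglandin E2; NADH fluorescence (360/450 nm) read 5 times over 30-s intervals, last minus first.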
12-hLO inh – 12-hLO (ALOX12) enzyme inhibition; purified 12-hLO, xylenol orange hydroperoxide absorbance; P18054; 0.12% of 150,000 active; Potency, µM (top dose mostly 57.1 µM), for the others: at the highest dose activity change, negative = inhibition, hits mostly inhibitors; active means well fitted curve in the direction sought with a large enough effect; inconclusive means small, poorly fitted or top-dose-only effect, or another doubt; inactive means no such curve, though single readings can be large; an effect the other way counts as inactive or inconclusive; further: potency means the concentration at half of the fitted maximal effect; nearly all actives have a fitted effect of over 55% in size
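Xylenol orange chromogenic assay: hydroperoxide from 12hLO oxidises Fe(II), giving red-shifted Fe(III)-XO absorbance. Conditions: 150 nM enzyme, 40 uM arachidonic acid, 25 mM Hepes pH 7.0, 0.01% Triton X-100, 30 min, room temperature.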
IMPase inh – IMPase inhibition in cells; P97697; CHO-M1 cells, IP1 accumulation, HTRF TR-FRET ratio; inhibition (IP1 accumulation), % at 46.1 µM; 120,000 tested, under 10 active; AID 901; active means well fitted curve in the direction sought with a large enough effect in the signal ratio, not every such curve was filed as active; inconclusive means small, poorly fitted or top-dose-only effect, or a change in a side signal; inactive means no such curve, though single readings can be large or run the other way; the % refers to the signal ratio;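 further: cells stimulated with carbachol in lithium chloride buffer; plate controls were DMSO basal wells for no effect and reference inhibitor wells for full effect; higher means more IMPase inhibition seen as more IP1 and lower FRET ratio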
Target sequence (P97697 whole entry, looked up): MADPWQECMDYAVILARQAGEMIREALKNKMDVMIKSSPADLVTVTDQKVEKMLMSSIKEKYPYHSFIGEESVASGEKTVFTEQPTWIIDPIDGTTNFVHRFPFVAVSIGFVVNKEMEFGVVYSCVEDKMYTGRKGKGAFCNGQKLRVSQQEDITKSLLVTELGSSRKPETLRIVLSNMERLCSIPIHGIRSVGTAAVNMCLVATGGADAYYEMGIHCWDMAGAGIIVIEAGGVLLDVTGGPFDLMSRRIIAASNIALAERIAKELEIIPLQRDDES
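Seeded CHO-M1 cells were dosed with compound at up to 46 uM, stimulated with carbachol for 30 min, then lysed in IP-One detection reagents. Higher IP1 lowers the TR-FRET signal.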
* marks the source's active call; other numbers are inactive results; u = inconclusive; x = no result shown; [ ] = another dose, or the depositor's remark. Unless noted, the call rests on the fitted dose curve; in most records, active means well fitted inhibition curve with a large enough effect (not every such curve was filed as active); inconclusive means small, poorly fitted or top-dose-only effect, or another doubt; inactive means no such curve, though single readings can be large or run the other way. Unless noted, on the % scale 0 is the no-effect control and ±100 the full control effect.

SMILES	PNC assembly inh	ALDH1A1 block	IMPase Li inh	HPGD inh	12-hLO inh	IMPase inh
CC(=O)CCOC1CCCCO1 (stereo unspecified)	x	9.2%	45.2%	-8.3%	x	x
Cc1ccc(/C=N/n2cnc3sc(-c4ccccc4)cc3c2=O)o1	-11.7	31.6µM*	33.6%[38.3 µM]	u	0.5%	-3.0
C=CCOc1ccc(Br)cc1/C=N/O	16.1	u	-12.6%[38.3 µM]	4.47µM*	2.6%	3.4
CCCn1c(SCC(=O)Nc2nc3ccccc3s2)nc2c1c(=O)n(C)c(=O)n2C	-111.3*	u	24.4%[38.3 µM]	-3.5%	4.2%	2.9
CCN(CC)C(=O)CCCOc1ccc(Cl)cc1Cl	-29.7	-1.9%	1.0%[38.3 µM]	25.1µM*	-5.9%	4.4
COc1ccccc1-c1nnc(SCC(=O)O)n1-c1ccc(C)cc1	x	-2.1%	0.8%	x	x	x
CCCCCCCCCCCCCCCCCC(=O)NCC(COP(=O)([O-])OCC[N+](C)(C)C)OCC (stereo unspecified)	x	-6.3%	21.4%	-14.0%	x	x
O=C(O)c1ccc(NC(=S)NC(=O)c2cccc(COc3ccccc3)c2)cc1	x	3.55µM*	12.3%	x	x	x
Cc1ccc(C(=O)COC(=O)c2cccc(NC(=O)c3ccc(Cl)cc3Cl)c2)cc1	x	x	x	x	x	2.8
CC(C)c1ccc(S(=O)(=O)Nc2ccc3oc4c(c3c2)C(=O)CC(C)(C)C4)cc1	x	x	x	x	x	-3.1
CCC(=O)NC(=S)Nc1cccc(C(C)=O)c1	-10.1	7.7%	13.0%[38.3 µM]	-15.5%	-3.5%	-2.0
Cc1ccc(C2Oc3ccccc3C3=C2C(c2cccs2)n2ncnc2N3)cc1 (stereo unspecified)	11.7	11.2µM*	15.3%[38.3 µM]	-14.2%	-21.7%	6.7
O=C(COc1ccccc1)Nc1cccc(-c2nnc(-c3ccccc3)o2)c1	-15.2	-3.1%	3.2%[38.3 µM]	4.47µM*	1.1%	8.4
CC(=O)Nc1cccc(OCc2ccc(F)cc2)c1	x	3.6%	7.6%	x	x	x
CNc1nc(-c2ccc(N(C)C)cc2)nc2ccccc12	x	-12.4%	3.5%	u	-8.6%	x
CCOc1ccccc1NC(=O)c1c(NC(=O)C(C)Oc2ccc(Cl)cc2)sc2c1CCCCC2 (stereo unspecified)	x	x	x	x	x	-11.8
Cc1ccc(S(=O)(=O)CNC(=S)c2ccc3ccccc3c2)cc1	66.8	u	12.6%[38.3 µM]	-12.9%	u	-6.0
COc1ccccc1NC(=O)c1c(NC(=O)CCC(=O)O)sc2c1CCCCC2	x	22.4µM*	x	x	x	x
Cc1csc(SCC(=O)Nc2c(C)n(C)n(-c3ccccc3)c2=O)n1	u	2.6%	24.1%[38.3 µM]	-0.7%	4.3%	4.1
CC(C)NC(=O)N1CCC2(CC1)CCN(S(=O)(=O)c1ccccc1)CC2	x	-4.5%	4.5%	-7.7%	-7.5%	x
Cn1cccc1/C=N/n1c(-c2ccc(Cl)cc2Cl)n[nH]c1=S	14.8	u	-1.6%	12.6µM*	-4.3%	2.6
CC(C)NC(=O)CCCOc1ccc(Cl)cc1Cl	7.4	5.1%	26.5%[38.3 µM]	14.1µM*	8.8%	4.4
Cc1nc(N2CCN(Cc3ccccc3)CC2)nc2c1C(=O)CC(c1ccco1)C2 (stereo unspecified)	5.6	22.4µM*	25.0%[38.3 µM]	-18.4%	-4.0%	20.5
Cc1cc(O)c(C(C)C)cc1NS(=O)(=O)c1ccccc1	u	14.1µM*	11.4%[38.3 µM]	-8.1%	-2.1%	12.2
COc1cc(SC#N)ccc1N=Cc1c(C)[nH]n(-c2cccc3ccccc23)c1=O	u	0.447µM*	16.4%[38.3 µM]	u	u	-3.8
SMILES	PNC assembly inh	ALDH1A1 block	IMPase Li inh	HPGD inh	12-hLO inh	IMPase inh
CCOC(=O)C1=C(CC)Nc2ccccc2N=C1NC(=O)c1ccc(S(=O)(=O)N2CCCC2)cc1	x	14.1µM*	15.9%	x	x	x
Cc1nn(Cc2cccc(C(=O)Nc3ccn(Cc4ccccc4F)n3)c2)c(C)c1[N+](=O)[O-]	24.1	0.5%	35.6%[38.3 µM]	-1.7%	3.9%	16.2
CC(NC(=O)/C=C/c1ccccc1)c1ccccc1 (stereo unspecified)	x	-3.6%	7.4%	x	x	x
Cc1cccc(-n2c(SCC(=O)Nc3nnc(C)s3)nnc2-c2ccoc2C)c1	20.1	u	4.9%[38.3 µM]	-3.6%	-13.2%	0.4
CCN(CC)c1ccc2cc(C(N)=O)c(=O)oc2c1	-104.6*	u	-0.3%	u	-2.5%	4.1
O=S(=O)(Nc1cccnc1)c1cccc(C(F)(F)F)c1	-91.5*	2.6%	13.7%[38.3 µM]	-12.0%	-4.9%	-6.7
O/N=C1\CCCC\C1=C/c1ccccc1	u	-2.4%	15.4%	4.47µM*	-3.6%	x
COc1cc2c(cc1OC)-c1cc3nc4ccccc4nc3n1C(C)(C)C2	x	u	4.7%	u	-22.2%	-7.2
C=CCNC(=O)c1ccc2nc(-c3ccccc3)c(-c3ccccc3)nc2c1	49.9	u	-5.8%[38.3 µM]	u	-2.2%	19.5
Cc1cn([C@H]2C[C@H](N=[N+]=[N-])[C@H](CO)O2)c(=O)[nH]c1=O	x	4.1%[13.5 µM]	-1.4%	-15.9%	-4.9%[11.4 µM]	1.4
CC(C)N(C(=O)CSc1nnc(CNc2ccc(F)cc2)o1)C(C)C	-100.0*	0.9%	-0.9%	-10.6%	-6.9%	-2.2
COc1ccc(NC(=O)N2CCC3(CC2)CCN(C(=O)c2csnn2)CC3)cc1	x	-11.9%	2.1%	-0.1%	1.6%	x
CC(C)CCNC(=O)C12CN(Cc3ccccc3)CC1C(c1ccc([N+](=O)[O-])cc1)=NO2 (stereo unspecified)	u	2.82µM*	8.6%	-21.6%	-4.3%	5.0
C=CCn1c(SCC(=O)C(C)(C)C)nnc1-c1ccccn1	187.6	u	8.6%	-20.7%	-0.4%	2.3
O=CC(O)C(O)C(O)C(O)CO (stereo unspecified)	x	-3.7%	1.5%	-0.2%	1.3%[0.00818 µM]	x
Cn1c(=O)cc(OCCCC(=O)NC2CCCC2)c2ccccc21	-13.3	2.8%	-18.7%[38.3 µM]	14.1µM*	-4.3%	4.0
CN(C)c1ccc(/C=N/NC(=O)c2ccc3nc[nH]c3c2)cc1	x	17.8µM*	x	x	x	x
Cc1ccc(N=Nc2c(O)c3ccccc3[nH]c2=O)c(S(=O)(=O)N(C)C)c1	x	14.1µM*	0.2%	-1.4%	4.8%[11.4 µM]	x
COc1ccc(Oc2nc3c(C)cccn3c(=O)c2/C=C(\C#N)c2nc3ccccc3[nH]2)cc1	x	x	x	x	x	-0.6

From PubChem
